# Sampled rows, rich in hits. Any-hit rate of the full collection: about 8%.
# HT1080 IDH1KD tx = kills HT-1080 cells with IDH1 knockdown; HT-1080 IDH1 knockdown viability, ATP luminescence, 48 h; Potency, µM (doses to about 46.1 µM), inactives show at the highest dose activity, negative = toxicity, most hits filed as cytotoxic; AID 686971; 360,000 tested, 2% active;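 further: 0% = DMSO wells and -100% = cell-free medium wells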
#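 Viability of IDH1-knockdown HT-1080 fibrosarcoma cells was assessed by CellTiter-Glo after 48 h at 37 °C with titrated compound; concentration-effect curves were classified by fit quality and response size.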
# SW480 rereplic = DNA re-replication induction in SW480 cells; SW480 DNA re-replication, Hoechst DNA content imaging, 48 h; Potency, µM (series often up to 46.1 µM), inactives show at the top dose re-replication activation, usual class: activators; 340,000 tested, 1.8% active; AID 624297; further: % of control where 0% means no effect; nearly all actives have a fitted effect of over 55% in size
#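 SW480 cells exposed to compounds for 48 hr at 37 C, 5% CO2, then Hoechst-stained 40 min. Nuclear DNA content imaged by fluorescence scanning (405 nm excitation, 500-530 nm emission); re-replication scored as increased high-intensity nuclei.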
# KB-3-1 tox = KB-3-1 parental cell cytotoxicity | KB-3-1 viability, CellTiter-Glo ATP luminescence, 72 h | Potency, µM (top dose mostly 46.1 µM), hits mostly cytotoxic | 400,000 tested, 1.4% active | AID 1347075; further: on the % scale 0 is the no-effect control and ±100 the full control effect; nearly all actives have a fitted effect of over 60% in size
#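 KB-3-1 parental drug-naive adenocarcinoma cells in DMEM/10% FBS, incubated 72 h at 37 C with pin-transferred compounds across a concentration series. Viability by CellTiter-Glo luminescence; concentration-response curves fitted after normalization.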
# MCF10A rerep = DNA re-replication induction in MCF 10a cells; MCF 10A DNA re-replication, Hoechst nuclear intensity, 48 h; Potency, µM (titrated, usually from 46.1 µM), for inactives: top-dose activity, positive = re-replication, hits mostly activators; 350,000 tested, 2.9% active; AID 624296; further: % of control where 0% means no effect; nearly all actives have a fitted effect of over 50% in size
# KB-V1 MDR tox = kills drug-selected multidrug resistant KB-V1 cells. 400,000 tested, 3.4% active. Potency, µM (doses to about 46.1 µM), actives largely listed as cytotoxic. KB-V1 MDR cells viability, CellTiter-Glo, 72 h; further: on the % scale 0 is the no-effect control and ±100 the full control effect; nearly all actives have a fitted effect of over 60% in size
#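 KB-V1 cells (P-gp-expressing MDR subline of KB-3-1) in phenol-red-free DMEM with 10% FBS were exposed to library compounds over a concentration series for 72 h at 37 degrees C. Viability read by CellTiter-Glo luminescence; concentration-effect curves fitted after normalization.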
# HT1080NT lethal = kills 2HG-producing HT-1080-NT fibrosarcoma cells. HT-1080-NT fibrosarcoma viability, CellTiter-Glo ATP luminescence, 48 h. Potency, µM (series often up to 46.1 µM), for inactives: at the highest dose activity, negative = less viability, usual class: cytotoxic. 360,000 tested, 1.6% active. AID 686970;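 further: NT is the 2HG producing partner of a matched IDH1 knockdown line; 0% = DMSO-treated cells and -100% = media-only wells without cells; nearly all actives have a fitted effect of over 55% in size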
#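 Compounds were tested in concentration-response format on HT-1080-NT cells for 48 hours at 37 degrees C. Cell viability came from CellTiter-Glo luminescence; curves were classified by r2, response magnitude and activity.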
# Starred values were filed as active, the others as inactive; i = inactive; ? = inconclusive; / = no result shown. The call rests on the fitted dose curve; in most records, active means well fitted curve in the direction sought with a large enough effect; inconclusive means small, poorly fitted or top-dose-only effect, or another doubt; inactive means no such curve, though single readings can be large; an effect the other way counts as inactive or inconclusive. Potency means the concentration at half of the fitted maximal effect.
SMILES,HT1080 IDH1KD tx,SW480 rereplic,KB-3-1 tox,MCF10A rerep,KB-V1 MDR tox,HT1080NT lethal
Cc1noc(C)c1COc1ccc(C(=O)N2CCN(S(=O)(=O)c3ccc(F)cc3)CC2)cc1,-6%,-9%,i,1%,8.2µM*,-7%
CSc1ccc(C2C(C#N)=C(N)Oc3c2ccc(=O)c2c(C)oc(C)c32)cc1 (stereo not given),?,10%,i,18µM*,i,?
c1ccc2cc(CSCc3nc4ccccc4[nH]3)ccc2c1,-21%,-38%,i,21µM*,?,-13%
Cc1nc(Nc2nc(CSc3nc4ccccc4[nH]3)cc(=O)[nH]2)nc2ccccc12,4.6µM*,?,?,12µM*,i,4.1µM*
CCCCNc1c(-c2ccc(SC(C)CC)cc2)nc2cnccn12 (stereo not given),?,18µM*,?,4.6µM*,i,?
Cc1ccnc(NC(=S)N2CCN(c3cccc([N+](=O)[O-])c3)CC2)c1,/,/,i,/,i,/
CC(C)OCCCN1CC(=O)N2C(c3cccc([N+](=O)[O-])c3)c3[nH]c4ccccc4c3C[C@H]2C1=O (stereo not given in full),-22%,9%,?,1%,i,-20%
O=[N+]([O-])c1ccc(NN=Cc2cc(Br)ccc2O)nc1,4.6µM*,0.73µM*,i,11%,?,7.3µM*
C(=NN=C1c2ccccc2-c2ccccc21)c1c[nH]c2ccccc12,?,9%,?,?,23µM*,-10%
COCCCNC(=O)c1c(NC(=O)Cc2coc3cc(C)cc(C)c23)sc2c1CCCC2,/,/,i,/,i,/
CCOc1ccc(N(CC(=O)NCc2cccc(OC)c2)S(=O)(=O)c2c(C)noc2C)cc1,-1%,4%,i,17%,7.3µM*,-25%
C[C@H](c1ccccc1)N1C[C@@H](COCc2ccccc2)Oc2cc(N3CC[C@H](N(C)C)C3)ccc2S1(=O)=O,?,/,i,/,23µM*,?
CSc1ccc(CCNC(=O)c2cc(-c3ccccc3)c(N3CCOCC3)s2)cc1,1%,-9%,i,6%,i,0%
COc1ccc(-c2cc(CCCC(=O)NCCc3cc(OC)ccc3OC)no2)cc1,-3%,1%,?,7%,4.6µM*,0%
O=C(CN1CCN(c2ccccc2)CC1)N1CCN(c2ccccc2)CC1,1%,0%,i,-4%,21µM*,-2%
Cc1cc(C)c(C)c(S(=O)(=O)NCC(=O)NCc2ccco2)c1C,19%,?,i,-3%,18µM*,13%
COc1ccccc1Nc1ncnc2c1cnn2-c1cccc(C)c1,-9%,6%,i,?,i,0%
CNc1ccc(Br)cc(C(=O)/C=C/c2ccc(Cl)cc2Cl)c1=O,21µM*,?,?,4.6µM*,?,?
CC1CCCN(c2nc3c(c(=O)[nH]c(=O)n3C)n2CCSc2nc3ccccc3o2)C1 (stereo not given),0%,-18%,i,18%,i,0%
CC(=O)N1CCN(Cc2nc3cc([N+](=O)[O-])ccc3n2C)CC1,3%,2.9µM*,i,0%,i,1%
O=C(NNC(=S)Nc1cccc(C(F)(F)F)c1)c1ccccc1Cl,?,5%,?,21%,?,18µM*
Cc1cc(C)c(NC(=O)c2ccc[n+](Cc3ccc([N+](=O)[O-])cc3)c2)c(C)c1,-13%,1%,i,1%,i,-14%
Cc1cccc(NC(=O)c2ccc(N3CCCCC3)c([N+](=O)[O-])c2)n1,-5%,-5%,?,10µM*,5.2µM*,-10%
CCCCN(CCCC)CC(O)c1cc(Cl)cc2c1-c1ccc(Cl)cc1C2=Cc1ccc(Cl)cc1 (stereo not given),/,/,?,/,21µM*,/
Cc1ccc(O)c(-c2cc(C(=O)Nc3ccc(S(=O)(=O)N4CC(C)OC(C)C4)cc3)[nH]n2)c1 (stereo not given),-29%,24%,?,4%,?,?
SMILES,HT1080 IDH1KD tx,SW480 rereplic,KB-3-1 tox,MCF10A rerep,KB-V1 MDR tox,HT1080NT lethal
O=C(Nc1ccc2oc(-c3ccncc3)nc2c1)c1ccccc1,19%,0%,i,-1%,i,25%
CCOc1ccc(C2=NC(c3ccncc3)=Nc3ccc(C)cc3N2)cc1OCC,/,/,i,/,i,/
O=C1CC(c2ccccc2)CC(O)=C1C=NCc1ccccc1 (stereo not given),-8%,14%,i,?,i,0%
Cc1cc(C)n(-c2nnc3n2N=C(c2c[nH]c4ccccc24)CS3)n1,15µM*,?,7.3µM*,?,?,?
Cc1cccc(NC(=O)CSc2nc3ccccc3nc2N2CCCCC2)c1,-26%,28%,?,?,?,-20%
c1ccc(CCn2c(C3CC3)nc3ccccc32)cc1,3%,2%,i,?,21µM*,?
c1ccc(Nc2nc(NCC3CCCO3)c3ccccc3n2)cc1 (stereo not given),18µM*,?,16µM*,?,21µM*,23µM*
O=c1cccc(-c2cccc3ccccc23)o1,14%,/,i,/,i,23%
CC(=O)c1ccc(/C=C/c2nc3ccccc3n2C)o1,-11%,?,i,18µM*,i,-13%
CC(Sc1nnnn1C1CC1)C(=O)N1c2ccccc2NC(=O)C1(C)C (stereo not given),-1%,-6%,i,1%,21µM*,6%
Cc1c2cnn(-c3ccccc3)c(=O)c2c(C)n1CCCC(=O)Nc1cc(F)ccc1F,/,/,i,/,i,/
C#CCSc1nnnn1-c1cccc(Cl)c1,-1%,?,?,9%,i,0%
COc1cc(/C=C2\CC/C(=C\c3cc(OC)c(O)c(OC)c3)C2=O)cc(OC)c1O,4.1µM*,?,16µM*,?,?,4.1µM*
Cc1ccc(Cl)cc1Nc1nc(-c2sc(NC(=O)c3ccco3)nc2C)cs1,?,9%,21µM*,21µM*,?,?
Cc1cc(C)c2nc(N3C(=O)C(O)=C(C(=O)c4ccco4)C3c3ccc(O)cc3)sc2c1 (stereo not given),-1%,-9%,i,?,i,-13%
COc1ccc(-c2[nH]ncc2CN2CCCCCCC2)c(OC)c1,20%,-6%,i,-4%,i,12%
CC(Oc1ccc2c(c1)c1ccnc3c4ccccc4c(=O)n2c13)C(=O)NCCN1CCOCC1 (stereo not given),-7%,?,i,1.6µM*,i,-9%
CCCN(CCC)CCNS(=O)(=O)c1ccc2c(c1)CCN2C(=O)C1CCC1,-1%,12µM*,i,2.6µM*,?,9%
O=C(CSc1nc2ccc(Nc3nc(N4CCOCC4)nc(N4CCOCC4)n3)cc2s1)N1CCOCC1,-2%,-7%,i,?,i,-4%
CCc1c(C(=O)NNC(=S)NCC(C)C)csc1C,?,-3%,i,3%,i,?
